This note sets out measurements from ChEMBL document CHEMBL4513142, “CO-ADD screening of Indiana University - Purdue University Indianapolis (USA) compounds”.

“And” between values parts separate entries of the source, which are not always exact repeats. Identical values can stand only once. Results with a measured potency or affinity are listed apart.

Usually Inhibition stands for the drop in the measured response relative to a control, in per cent.

The test system of one experiment is Klebsiella pneumoniae. The note with it: Concentration 32 ug.mL-1, ASSAY_TEST Inhibition of Bacterial Growth, detection method Absorption (OD600), MEDIA CAMHB, plate type 384well, NBS, CORNING #3640, time 18 hr.
In the next experiment the test system is Cryptococcus neoformans. The settings on record: Concentration 32 ug.mL-1, ASSAY_TEST Inhibition of Fungal Growth, detection method Resazurin, Absorption (OD600-OD570), plate type 384well, NBS, CORNING #3640. In general terms: The colour change of resazurin is a common sign of viable cells or microbes.
A further experiment relates to Candida albicans. The settings on record: 32 ug/mL.

Consider `O=C(N[C@@H](Cc1ccccc1)C(=O)O)C1CCCCC1`, for which the Inhibition is 1.14% and 5.62% with Klebsiella pneumoniae (32 ug/mL); -13.27% and -11.08% with Cryptococcus neoformans (32 ug/mL).
Regarding `NC(=O)[C@H](Cc1ccccc1)NC(=O)c1cccnc1`, the Inhibition in the experiment with Klebsiella pneumoniae (32 ug/mL) was 15.19% and 20.47%; in the experiment with Candida albicans, 6.63% and 4.08%; with Cryptococcus neoformans (32 ug/mL), -3.63% and -8.29%.
For `CCCNC(=O)C(Cc1ccccc1)NC(=O)Cc1ccccc1` (stereo unspecified), the Inhibition is 14.33% in the experiment with Klebsiella pneumoniae, 5.66% in the experiment with Candida albicans and -5.77% in the experiment on Cryptococcus neoformans.
Consider `NC(=O)[C@H](Cc1ccccc1)NC(=O)c1c(F)c(F)c(F)c(F)c1F`, for which the Inhibition is 8.47% and 11.14% with Klebsiella pneumoniae (32 ug/mL); 3.95% and 8.52% with Candida albicans; -9.93% and -7.63% in the experiment with Cryptococcus neoformans (32 ug/mL).
As to `[C-]#[N+]c1ccc(C(=O)NC(CC=C)C(=O)NCCC)cc1` (stereo unspecified), the values for the Inhibition in the experiment with Klebsiella pneumoniae, with Candida albicans and with Cryptococcus neoformans were 4.31%, 3.05% and -8.98%, respectively.
For the compound `NC(Cc1ccc(F)c(F)c1)C(=O)O.O=C(O)C(F)(F)F` (stereo unspecified), the Inhibition was 7.21% and 5.15% in the experiment on Klebsiella pneumoniae (32 ug/mL); 1.67% and -0.02% with Candida albicans; -13.22% and -14.09% in the experiment on Cryptococcus neoformans (32 ug/mL).
Take `CCCNC(=O)C(Cc1ccc(F)cc1)NC(=O)c1ccccc1` (stereo unspecified): the Inhibition is 12.41% with Klebsiella pneumoniae, 2.54% in the experiment with Candida albicans and -4.63% in the experiment on Cryptococcus neoformans.
The matching figures for `[C-]#[N+]c1ccc(C(=O)NC(Cc2ccc(C(F)(F)F)cc2)C(=O)NCCC)cc1` (stereo unspecified): 13.54%, 5.79% and -3.04%.
As for `CC(C)C[C@H](NC(=O)c1cccnc1)C(N)=O`, the Inhibition in the experiment with Klebsiella pneumoniae (32 ug/mL) was 3.3% and -1.43%; in the experiment with Cryptococcus neoformans (32 ug/mL) it was -4.01% and -5.8%.
With `CC(C)[C@H](NC(=O)c1cccc(C(F)(F)F)c1)C(=O)O`, the Inhibition is -0.42% and 3.74% in the experiment with Klebsiella pneumoniae (32 ug/mL); 7.7% and 10.5% in the experiment with Candida albicans; -6.26% and -6.2% in the experiment on Cryptococcus neoformans (32 ug/mL).
Consider `CCCNC(=O)C(Cc1ccccc1C)NC(=O)c1ccc(C(F)(F)F)cc1` (stereo unspecified), for which the results for the Inhibition with Klebsiella pneumoniae, in the experiment on Candida albicans and in the experiment on Cryptococcus neoformans were 12.54%, 0.78% and -3.03%, respectively.
